LANA-H2B inh = blockers of LANA interaction with H2A/H2B – biochemical, FP readout, HTS, primary screen; Protein LANA1 (Human herpesvirus 8 type P (isolate GK18)), Q9QR71; cell-free LANA-H2A/H2B peptide, fluorescence polarization; inhibition, % (test concentration not listed); 320,000 compounds, 0.6% hits; AID 2629, 2010; in the data active = inhibition mostly above about 10%, no sharp cut-off; inactive = mostly below about 6.7%
ABHD5 PLIN5 PPI = ABHD5-PLIN5 interaction inhibitors, primary screen, cell lysate, split luciferase complementation, luminescence | 360,000 compounds, 0.78% hits | Split G. princeps luciferase complementation, 4 h | Perilipin-5 (Homo sapiens) + 1-acylglycerol-3-phosphate O-acyltransferase ABHD5 (Homo … | inhibition, % at 4 µM;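 active = inhibition above the mean inhibition across every tested compound plus 3 SD, cut at about 22% in these data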;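 also: 0% = DMSO only wells and the 100% control is not disclosed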
Rtt109 Vps75 = inhibitors of C. albicans Rtt109/Vps75 HAT, primary screen, biochemical, ThioGlo CoA-SH fluorescence, plate reader; purified Rtt109/Vps75, 4 h; 330,000 compounds, 0.16% hits; inhibition, % at 34.9 µM; Histone acetyltransferase RTT109 (Candida albicans (strain SC5314 / ATCC MYA-2876)), …; AID 540336, 2011;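 active = inhibition of at least 50% in every replicate; inconclusive = best replicate reaches 50% inhibition but some replicates fall short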
PRMT1 inh = PRMT1 methyltransferase inhibitors, primary screen, biochemical, fluorescence polarization | Protein arginine N-methyltransferase 1 (Homo sapiens), Q99873 | recombinant PRMT1, activity-based probe fluorescence polarization | inhibition, % at 2.79 µM | 370,000 compounds, 1.3% hits | AID 652257, 2013;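 active = inhibition above about 21% made by adding two undisclosed values, limit read from the data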
rCAG RNA binder = binders of r(CAG) RNA repeats, primary screen, biochemical, fluorescence; inhibition, % at 3 µM; r(CAG) RNA repeat, TO-PRO-1 dye displacement fluorescence; 370,000 compounds, 1.3% hits; AID 651821, 2012;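 active = inhibition above the plate cutoff, the mean of all test compounds on that plate plus 3 SD, cut at about 35% in these data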;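 also: 0% = DMSO alone and 100% = 100 µM mitoxantrone as full dye displacement; higher means more dye released from RNA so lower well fluorescence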
ALR H2O2 inh = inhibitors of human ALR sulfhydryl oxidase, primary screen, biochemical, H2O2 detection, HRP-luminol luminescence, single point | FAD-linked sulfhydryl oxidase ALR (Homo sapiens), P55789 | 290,000 compounds, 3.8% hits | inhibition, % (no concentration beside the values) | AID 485317, 2010 | purified ALR, DTT oxidation;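 active = mean replicate inhibition above about 79%, with every replicate also reaching it, limit read from the data; inconclusive = only one of the two criteria met; inactive = mean below limit and not every replicate reaching it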
Numbers without * were called inactive; ? = inconclusive; / = no result shown; + = active, no number. This is a sample that favours compounds with a hit; in the whole collection about 5.9% have one here.

SMILES	LANA-H2B inh	ABHD5 PLIN5 PPI	Rtt109 Vps75	PRMT1 inh	rCAG RNA binder	ALR H2O2 inh
O=[N+]([O-])c1ccc(O)c(C=Nc2ccc3c(c2)OCO3)c1	1	3	6	10	8	/
C=CCCC(=O)N(Cc1ccccc1)c1ccccc1C(=O)Nc1cc(OC)ccc1OC	/	/	/	-1	3	/
Cc1ccc(Nc2cc(C)nn2-c2nc(C)cc(=O)[nH]2)cc1	-5	-6	13	/	/	92*
CCN1CCSc2ccc(C(=O)NCc3ccccc3C)cc21	-7	-7	-49	19	5	90*
O=C(NNc1nc2cc3c(cc2s1)OCO3)c1ccccc1	-1	-3	12	20	5	99*
Cn1c(=O)n(C)c2cc(S(=O)(=O)Nc3cc(Cl)ccc3O)ccc21	-4	-3	2	0	3	98*
O=C(CSc1nnc2ccccn12)c1ccc(Cl)cc1	-2	2	1	-6	-3	85*
CCS(=O)(=O)CCSc1nc2ccccc2o1	-2	-2	-6	1	-2	-1
Cc1ncc(C(O)c2ccc(N(C)C)cc2)n1Cc1ccccc1 (stereo not given)	/	4	/	3	1	/
O=c1oc2c3c4c(cc2s1)CCCN4CCC3	9	-21	?	75*	2	99*
COc1cc(OC)c(-c2oc3ccccc3c(=O)c2O)c(OC)c1	/	-2	-3	-3	1	/
COc1ccc(-n2c(SCC(=O)NCc3ccco3)nc3sc4c(c3c2=O)CCN(C)C4)cc1	0	14	-74	8	11	98*
COc1ccc(OC)c(S(=O)(=O)Nc2ccc(C(=O)Nc3cc(C)on3)cc2)c1	/	/	/	-3	5	/
CN1CCN(Cc2c(O)ccc3cc(Br)ccc23)CC1	-3	/	/	14	5	78*
CN1CC(=O)N(CC(=O)Nc2ccc(N(C)C)cc2)c2ccccc2C1=O	-1	0	-11	-1	2	99*
O=C1C=C(N2CCN(c3ccccn3)CC2)C(=O)c2c(O)ccc(O)c21	/	-5	-1	2	5	/
CC(OC(=O)c1cc(S(=O)(=O)N2CCOCC2)ccc1F)C(=O)NC1CCCC1 (stereo not given)	25*	4	1	2	-4	-5
COc1cc(C2C(C#N)=C(N)Oc3c2ccc2ccccc32)ccc1OCC(=O)Nc1ccccc1C (stereo not given)	-1	6	0	3	36*	-9
C=CCSc1nnc(NC(=O)CSc2nc(CCC)cc(=O)[nH]2)s1	-4	2	-1	-2	15	0
CN(C)c1ccc(NC(=O)CCn2c(=S)oc3ccccc32)cc1	0	-1	-6	-2	-1	98*
Nc1cc(N)nc(SCC(=O)Nc2ccccc2N2CCOCC2)n1	14*	1	5	-1	-2	-3
C#CCN(C[C@@H]1[C@@H](OC(=O)NCc2ccccc2F)[C@@H](OC(=O)NCc2ccccc2F)Cn2c(=O)n(CCCCCC)c(=O)n21)S(=O)(=O)c1ccc(C)cc1	/	-7	/	-3	18	/
Cc1cccc(-n2c(-c3ccoc3C)n[nH]c2=S)c1	0	-6	0	3	6	91*
CCn1c(CSc2nnc(-c3ccncc3)n2CCOC)nc2cc(C(=O)O)ccc21	-2	-1	-3	0	-1	-33
C(=C\c1ccccc1)/CN1CCN(C(CCc2ccccc2)c2nnnn2C2CCCC2)CC1 (stereo not given)	/	-2	/	-1	4	/
SMILES	LANA-H2B inh	ABHD5 PLIN5 PPI	Rtt109 Vps75	PRMT1 inh	rCAG RNA binder	ALR H2O2 inh
CCCCC(=O)Nc1ccc(NC(=O)c2ccco2)cn1	11*	-5	0	-1	-4	-2
O=C(NCc1ccncc1)C(=O)NC1CC1	+	-2	2	4	0	3
NC(=O)c1ccsc1NC(=O)COC(=O)Cc1c[nH]c2ccccc12	-6	4	7	-1	14	/
Nc1ccc(O)c(-c2nc3ccccc3s2)c1	3	-13	-5	5	18	-8
O=C(c1ccccc1)c1ccc(N2CCN(C(=O)c3cccc(F)c3F)CC2)c(F)c1	-3	2	-1	0	0	-9
O=C(NCc1ccccc1)c1ccc(CO)cc1	/	/	/	-1	3	/
CSCCC(NS(=O)(=O)c1ccc(Cl)c(Cl)c1)C(=O)O (stereo not given)	17*	0	-2	-4	3	12
COc1ccc(/C=N/NS(=O)(=O)c2ccccc2)cc1OC	-3	-4	-10	2	0	13
COC(=O)[C@]12C[C@H](CC(=O)N3CCOCC3)C(=O)N(Cc3cccc4ccccc34)C1=C[C@H](C(C)(C)C)O[C@@H]2C	/	/	/	-4	3	/
O=C1CCC2c3[nH]c4ccccc4c3CCN12 (stereo not given)	/	7	/	1	8	/
CCC(CC)c1nn2c(N)c(/C=C3\C=Nc4ccccc43)c(=O)nc2s1	4	-3	-8	-4	9	34
C/C(=N\OCc1nc2ccccc2c(=O)n1/N=C/c1cc([N+](=O)[O-])ccc1O)c1ccccc1	3	-4	-6	-3	62*	/
Cc1cc(NS(=O)(=O)c2ccc(NC(=O)CSc3nnc(-c4cnccn4)n3-c3ccccc3)cc2)nc(C)n1	/	/	/	-4	16	/
O=C(O)CCCCCN1C(=O)/C(=C\c2ccc(-c3ccc(Cl)cc3)o2)SC1=S	-3	0	11	0	3	68
COc1ccc(C(=O)N(C)C2(C)CCS(=O)(=O)C2)cc1OC (stereo not given)	-4	-3	13	-1	-1	0
CC(C)(C)c1ccc(C#C[C@@H]2C=C[C@@H](O)[C@@H](COC(=O)Nc3ccccc3)O2)cc1	/	/	/	0	2	/
N#Cc1cccc(CNCC(=O)N2CCC3(CC2)OCCO3)c1	/	/	/	-10	0	/
O=C(CCN1CCN(C(c2ccccc2)c2ccccc2)CC1)N/N=C/c1ccc(O)cc1	8	11	-3	-2	-4	98*
Cc1[nH]n(-c2ccccc2)c(=O)c1N=Nc1ccccc1C(=O)O	-14	8	17	0	33	15
CCCc1cc(=O)[nH]c(SCC(=O)c2ccc3c(c2)NC(=O)CO3)n1	0	3	12	3	5	97*
O=C(Cn1nc(Cc2cccnc2)c2ccccc2c1=O)Nc1ccccc1F	16*	1	-7	2	2	-5
CC(=O)Nc1ccc(SCc2ncc(-c3ccccc3)o2)cc1	2	-3	-7	22*	-4	99*
CN(C)c1cccc(NC(=O)c2ccco2)c1	8	3	-4	-1	-2	99*
COCC(=O)N1CCC2CC1c1cc(Cl)ccc12 (stereo not given)	/	9	7	0	1	/
O=C1C(=O)N(Cc2ccc(-c3ccc(Cl)nc3)cc2)c2ccc(OC(F)(F)F)cc21	/	/	/	5	/	/
